From the supplement of paper PMC6555819 come the findings set out here.

The assay deals with RARb homodimer (NR concentration 270 nM). The assay can be described thus: PBM binding z-score (relative to random genomic background probes); higher = stronger binding; sequences stand for … in GC…GCGATTGACAGCGTAGAATGAAGG
An outline of the steps: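 Binding z-scores were set against random background probes. The data came from custom Agilent 4×180K protein-binding microarrays carrying double-stranded probes with 34-nt variable regions, incubated 1 h with ligand-free nuclear receptor dimers. Partner-specific antibodies detected binding, and scanned fluorescence was regression-normalized.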
GCTCGGAGGACAAGGTCAGATCTTTGTCCGTAGA had a PBM binding z-score of 3.06.

With CTACCAAGGTGAGCAAGGTCGTTGATTACTATTC, the PBM binding z-score was 1.65. Consider CGTCCAAGATCAAGGTCAGTGAAAGAGACTCGAA, for which the PBM binding z-score is 2.88. For the sequence AGAATGAGGTTATTAAGATCAGGGAGTTGCGGTC, the PBM binding z-score stood at 0.826. As for ACAGACAGGTGAGGAAGGTAACTCAGGCTATCAT, the PBM binding z-score worked out at 0.672. In turn, CGTCCATGGTCAGCAGGTCAGTGAAAGCGACGTG showed a PBM binding z-score of 2.46.

Sequence TCTTGTAGATCATAGGTTAAGAAAGCCGAAGCCT had a PBM binding z-score of 0.203.

For CAAACTAGGTCACAAAGGTCAAAGTCCGTGCGTA, the PBM binding z-score worked out at 5.75. The value for CTCGAAAGGTCGTGCTAAGGTGAGTATACCAAAC was 3.37; that for TCGAGTAGGTTAACAATGGGGCATTCAGCTTTCT was 0.737; that for ACAGACAGGTGATGAAGGTTACTCAGGCTATCAT was 1.16. AGAACGAGGGCACGCTGAGTTGATACCAGAGTAG returned a PBM binding z-score of 1.13.

TAGCCTACGTCATTGGGCCAGTATAGTACGCATC had a PBM binding z-score of -0.397. GCGACTGGGGCATAAGCAGGTTACCATAACTTAA: the PBM binding z-score came to 0.55. GCTTCTAGGTCAGGTTGGTCAGCTAACGGGTACG yielded a PBM binding z-score of 2.86. For the sequence TGCCAAAGTTCAAAGGTAACGTAAGTATCCACAC, the PBM binding z-score came to 3.8. The sequence TCTCCGAGGACACGAAAGGTCAGAGCTCGACATC returned a PBM binding z-score of 4.77.

As to CCGACTGGGGCAGAAAGGTTACCAAACCATCCGG, the PBM binding z-score was 2.23. ACAGACAGGTGTTGAAGGTAACTCAGGCTATCAT: the PBM binding z-score is -0.0362. For the sequence TCGAGTAGGTTAGCGGCATTCAGAATGGCGTCGA, the PBM binding z-score is -0.725. Turning to CCTACTGGGCCATTCACAGGTCATTGATCATATG, the PBM binding z-score is 2.72. AGAATGAGGTTATACGTAAATCAGGGAAGAAAGT: the PBM binding z-score is 0.771.

CCAGACAAGTGAAAGGTAACTCAGTCTGGTACGC displayed a PBM binding z-score of 0.344. To AGGATGAGGTTATTAAGATCAGGGAATTGCGGTC belongs 1.49; to ACTAGTTGGTCAGCTGCGGTCACACACAATTCGG, 2.82; to TCAGCCAGGTGAAGGTAACTCAGGTACGCAGTCG, 0.236.

With TAGCCTAGGTCATTCGGGCCAGTATAGTGTCGGC, the PBM binding z-score came to 3.25.

ACTATTAGTTGACTTAGGGCAACCAATACGACGC had a PBM binding z-score of 1.15. As for ACTAGCGGGCCAAGGGTCACTCAAGATTAGTCCG, the PBM binding z-score is 3.7. GCAAACAGGTGAAACGCAGGTAACTCAGGGTGGC came in with a PBM binding z-score of 0.0626. With CGTCAAAGTTCAACGAAGGTAACGTAAAGCACGC, the PBM binding z-score was 4.08. The sequence ATCGAAAGGTCGAGGTAAGTATAGAGAAAGGGAA yielded a PBM binding z-score of 2.39. CGTCCAAGGTCAAAGCTAGGTCAGTGAAAGCATT displayed a PBM binding z-score of 5.03.

In the case of ATCTCTAGGCAACCAAGTTCAGTGAATGCCGAAC, the PBM binding z-score came out at 1.25. TCATATAGGTAAACAGGTGAAATTCCGTAAGTTA came in with a PBM binding z-score of 0.605.

On to TAGCCTAGGTCATTCAGGGGCGAGTATAGAAAGC, for which the PBM binding z-score is 2.77. As for GCAGCTAGGTCAGGTTGGTCAGCTAACGGGTACG, the PBM binding z-score was found to be 2.83. CCTATTTGGTCAGGAGGTCACACACCGGATATGA gave a PBM binding z-score of 4.24. In turn, GATACAGGGTCAGATAGAGGCCAGAGTATGGAAA registered a PBM binding z-score of 3.28.

Turning to CCGACTGGGGCAGAAAGGTAACCATACCATCCGG, the PBM binding z-score was found to be 0.454.
